# This is part of a sample that, as a whole, favours compounds with a hit. Of some 83,000 tested, about 20% had one in any assay.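 A percent growth of 40 corresponds to 60% growth inhibition; 0 means no net growth; -100 means all cells died. Active threshold: below 10.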 Unmarked numbers belong to inactive results. Active and inactive are the calls of the source.
# Columns and labels:
# Test in all cases: NCI-60 one-dose screen, 48 h (100 = growth as untreated, 0 = no growth, -100 = all killed)
# Settings in all cases: 10 µM unless noted
# [1] = system: HCT-15 colon
# [2] = system: SNB-75 CNS
# [3] = system: SNB-19 CNS
# [4] = system: U251 CNS
# [5] = system: PC-3 prostate
# [6] = system: SK-MEL-5 melanoma
# [7] = system: UACC-62 melanoma
# [8] = system: LOX IMVI melanoma
# [9] = system: SK-MEL-28 melanoma
# [10] = system: EKVX NSCLC
# [11] = system: SN12C renal
# [12] = system: UO-31 renal
# [13] = system: ACHN renal
# [14] = system: CAKI-1 renal
# [15] = system: A498 renal
# [16] = system: CCRF-CEM leukemia
# [17] = system: MOLT-4 leukemia
# [18] = system: SK-MEL-2 melanoma
# [19] = system: TK-10 renal
# [20] = system: HT29 colon
Compound,growth [1],growth [2],growth [3],growth [4],growth [5],growth [6],growth [7],growth [8],growth [9],growth [10],growth [11],growth [12],growth [13],growth [14],growth [15],growth [16],growth [17],growth [18],growth [19],growth [20]
O=C1CNc2cc(Cl)ccc2N1,109%,89.8%,107%,101%,104%,99.9%,101%,101%,107%,89.1%,103%,81.6%,98.6%,97.8%,97.3%,93.3%,87.4%,–,–,–
COc1cc(/C=C/c2cc(/C=C/c3ccc(O)c(OC)c3)n(C(=O)Cc3ccccc3)n2)ccc1O,6.11% (active),0.658% (active),7.03% (active),-2.58% (active),3.01% (active),-31.8% (active),1.59% (active),–,-4.66% (active),–,9.07% (active),-9.97% (active),5.4% (active),20.9%,-9.09% (active),0.172% (active),1.08% (active),–,–,–
Cc1cc(C(=O)Nc2ccc3cc(CN4CCOCC4)ccc3n2)c(C)n1-c1ccccc1,40.4%,15.5%,77%,46.3%,4.55% (active),-38.1% (active),7.01% (active),24.2%,27.9%,44.9%,73%,53.3%,50.5%,49.7%,79.8%,8.79% (active),-17.4% (active),16.6%,70.4%,–
COc1ccccc1NC(=O)c1sc2nc3c(cc2c1N)C(=O)CCC3,47.3%,56.6%,64.6%,65.1%,65.9%,38.9%,44.4%,79.4%,59.1%,–,70.2%,70.5%,70.4%,52.7%,-5.03% (active),67.7%,89.6%,–,–,–
Cc1[nH]ccc2cc3nc4ccccc4c3cc12,20.3%,40%,44.9%,26.4%,33.4%,37.8%,62%,–,54.5%,30.7%,27.8%,8.89% (active),15.4%,52%,4.99% (active),17.1%,8.62% (active),–,–,–
CCCCN1c2nc3ccccc3cc2Sc2cc3ccccc3nc21,–,107%,107%,109%,78.6%,82.1%,91.7%,103%,116%,85.1%,102%,22%,107%,460%,116%,89.2%,103%,61.9%,108%,95.2%
O=C(Nc1ccccc1S)c1ccccc1,108%,81.7%,100%,94.8%,88.5%,114%,86.6%,84.9%,112%,94.6%,95.2%,91.8%,104%,–,86.5%,106%,82%,–,–,–
N#Cc1c(-c2ccccc2)cc(-c2ccccc2)n(CCCCCCC(=O)O)c1=O,90.7%,–,96.3%,98.1%,105%,99.8%,90.7%,–,103%,92.5%,99.2%,82.7%,98.8%,97.7%,–,106%,98.4%,88.8%,105%,97.4%
COc1cc(/C=C2\CN(S(=O)(=O)c3ccc(C)cc3)C/C(=C\c3cc(CN4CCOCC4)c(O)c(OC)c3)C2=O)cc(CN2CCOCC2)c1O,-31.3% (active),25.8%,12.9%,15.5%,2.79% (active),-63.4% (active),-45.8% (active),-49.3% (active),-33.2% (active),11.6%,-19.3% (active),-89.3% (active),-82.4% (active),9.3% (active),36.5%,8.78% (active),4.35% (active),–,–,–
COc1ccc(CC(=O)Nc2nn3c(-c4cc(C(F)(F)F)cc(C(F)(F)F)c4)nnc3s2)cc1,62.4%,–,70.1%,70.4%,84.8%,2.85% (active),28.6%,52.3%,84.5%,67.4%,64.7%,–,81.9%,46.2%,79.9%,49.9%,–,–,–,83.7%
COc1ccc(-c2cc(-c3cccnc3)nc3sc(C(=O)Nc4ccccc4)c(N)c23)cc1OC,63.5%,82.8%,79.8%,61.3%,56.9%,75.1%,69.3%,60%,73.3%,–,57.2%,32.2%,41.1%,46.7%,65.1%,36.9%,32.1%,–,–,–
CCCCOP(=O)(OCCCC)C(C(=O)OCC)C(CC(=O)OCC)C(=O)OCC (stereo not drawn),86.4%,59.9%,100%,–,88.6%,109%,105%,109%,104%,–,100%,91.9%,93.2%,98.4%,97.8%,–,109%,–,–,–
C[C@]12CCC(=O)C=C1CC[C@H]1[C@@H]3C[C@@H](O)[C@](O)(C(=O)CO)[C@@]3(C)C[C@H](O)[C@@]12F,–,108%,99.9%,109%,95.3%,101%,98%,96%,107%,88.4%,82.9%,74.1%,104%,78.5%,97.2%,97.1%,84.1%,109%,104%,103%
CN1CCN(CCCCCN=c2cc3c(=O)n(CCCCCN4CCN(C)CC4)c(=O)c4c(NCCCCCN5CCN(C)CC5)cc5c(O)n(CCCCCN6CCN(C)CC6)c(=O)c2c5c4-3)CC1,107%,-8.4% (active),3.84% (active),2.35% (active),12.6%,44.3%,21.9%,1.9% (active),-34.8% (active),-11.4% (active),5.16% (active),115%,88.5%,102%,95.6%,13.9%,25.2%,–,–,–
O=C1/C=C/[C@@H](O)[C@@H]2C[C@@H](O)C[C@H]2/C=C/CCC[C@H](CO)O1,26.2%,35.7%,48.8%,24.1%,39.5%,-88% (active),15.8%,–,-18.8% (active),36.4%,43.9%,11.2%,19.8%,17.9%,-30.3% (active),22.3%,-16.9% (active),–,–,–
CC(=O)Nc1c(Cl)cc2c(c1Cl)Cc1cc([N+](=O)[O-])ccc1-2,101%,36.6%,95.8%,89%,72.6%,55.9%,65.3%,86.2%,102%,42.2%,97.1%,86.3%,79.5%,–,88.8%,57.2%,85%,–,–,–

Compound,growth [1],growth [2],growth [3],growth [4],growth [5],growth [6],growth [7],growth [8],growth [9],growth [10],growth [11],growth [12],growth [13],growth [14],growth [15],growth [16],growth [17],growth [18],growth [19],growth [20]
Cc1cc(C)cc(S(=O)(=O)n2ccc(-c3ccc4c(c3)CCC(C)(C)O4)n2)c1,82.3%,87.2%,94.6%,85.6%,82.4%,82.9%,73.9%,95%,–,–,88%,75%,92.8%,72.5%,63%,96.3%,91.4%,–,–,–
CC1(C)CC2(C)CC(=O)C1C(C(=O)O)C2C(=O)O (stereo not drawn),110%,96.4%,113%,101%,108%,102%,102%,101%,117%,121%,105%,98%,97.2%,114%,111%,99.4%,94.3%,–,–,–
O=C1c2cc3c(cc2-c2c1c1ccc(Cl)cc1c(=O)n2CCCNCCO)OCO3,-78.3% (active),-88.8% (active),-62.8% (active),-94.6% (active),-85.5% (active),–,-70.7% (active),-89.2% (active),-74% (active),-65.3% (active),-66.6% (active),-81.7% (active),-87.5% (active),-80% (active),-94.4% (active),-24.9% (active),-34.5% (active),–,–,–
COc1ccccc1-n1c(-c2ccc(O)cc2C)cn2c3c(=O)[nH]c(=O)n(C)c3nc12,98.4%,7.76% (active),117%,97.6%,77.1%,81.5%,76.6%,72.6%,104%,98.7%,75%,74.2%,74%,79.4%,80.2%,106%,81.4%,–,–,–
CCCCCCCCCCNCCSS(=O)(=O)O,86.4%,96.1%,65.9%,15%,88.7%,39.8%,4.6% (active),20.9%,51.5%,101%,31.5%,70.6%,92.6%,98.8%,101%,50.3%,9.96% (active),–,–,–
Nc1c(C(=O)Nc2cccc(Cl)c2)sc2nc3c(cc12)C(O)CCC3 (stereo not drawn),18.8%,28.8%,65.9%,17.4%,28.5%,28.7%,44.6%,48.1%,55.8%,–,35.5%,41.9%,43.3%,37%,-10.6% (active),15.7%,16.3%,–,–,–
COc1ccc(-c2cc(-c3cccnc3)nc(S(=O)(=O)CC(=O)Nc3ccc(C)cc3)c2C#N)cc1OC,95.1%,78.7%,94.6%,91.7%,83.7%,72%,99.4%,88.9%,102%,–,97.2%,59.8%,98.3%,91.2%,57.3%,100%,75.2%,–,–,–
COc1ccc(C(=O)/C=C/c2ccc(C)cc2)cc1OC,46.9%,64.9%,70.3%,27.7%,51%,74%,68.1%,48.6%,87.4%,93%,75.7%,-12% (active),86.2%,–,80.7%,23.4%,52.1%,–,114%,–
c1cc[n+](Cc2ccnc3ccccc23)cc1,64.3%,53.6%,103%,–,80.8%,107%,104%,90.8%,104%,–,102%,73.6%,94.2%,91.1%,109%,–,108%,–,–,–
CCN(CC)CCCCCCCNc1c2ccc(Cl)cc2nc2ccc(OC)cc12,-5.62% (active),-94.1% (active),-10.1% (active),-70.2% (active),-56.1% (active),-100% (active),-55% (active),-7.86% (active),-77.4% (active),-6.42% (active),0.458% (active),-52% (active),-39.1% (active),–,-92.1% (active),–,-11.3% (active),–,–,–
COc1cc(Cl)cc(-c2nn(-c3cccc(NC(=O)c4cc(C(F)(F)F)cc(C(F)(F)F)c4)c3)cc2-c2ccncc2)c1,58.6%,60.8%,86.4%,60.7%,35.6%,67.3%,81.4%,76.1%,78.8%,–,69.8%,54.3%,58.2%,68.6%,-1.74% (active),57.1%,55.3%,–,–,–
c1ccc2c(-c3nc4ccccc4[nH]3)cccc2c1,27.1%,27.8%,52.5%,12.5%,54.1%,20.1%,32.2%,34.6%,51.5%,70%,47.3%,–,52.7%,61.2%,29.1%,22.3%,11.6%,–,–,–
O=C(Nc1cccc(-n2cc(-c3ccncc3)c(-c3cc(O)cc(Cl)c3)n2)c1)Nc1ccc(Cl)c(Cl)c1,-25.3% (active),4.08% (active),30.8%,-56.5% (active),-1.66% (active),-53% (active),-61.8% (active),-84.7% (active),-50.9% (active),–,14.9%,-41.3% (active),6.85% (active),5.31% (active),-2.98% (active),4.11% (active),-27.1% (active),–,–,–
Clc1ccc2[nH]cc(-c3cncn3CCc3ccccc3)c2c1,51%,–,71.1%,57.9%,46.7%,10.8%,57.4%,70%,69.8%,34.4%,57.2%,42.2%,66%,39%,–,–,51%,52.5%,42.8%,57.3%
COc1ccc(OC)c(CCn2cncc2-c2c[nH]c3cc(Br)ccc23)c1,25.1%,–,50.1%,34.9%,34.5%,-75.8% (active),36.8%,37%,57.5%,35.3%,49.5%,39.5%,58.3%,35.5%,–,36.8%,16.2%,7.7% (active),45.9%,10.2%
COc1cc(NC(C)CCCN)c2nc(C)ccc2c1Oc1ccc(F)cc1 (stereo not drawn),71.2%,64.6%,78.8%,73.2%,63.9%,86.2%,81.9%,51%,97.8%,75.1%,69.9%,45.4%,84.6%,75.9%,60.4%,–,–,–,–,–
